In PubChem BioAssay:
Where “and” joins values, the source holds several entries; their conditions need not be identical. Equal values may be shown once. Inconclusive results are not listed. Calls of active or inactive are those of the source.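 Rule for the calls, unless noted: active = normalized viability below 100% at a tested concentration; inactive = the rest.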

Experiments:
[1] = SU-DIPG-VI glioma cell viability, MIPE4.0 library, CellTiter-Glo luminescence, qHTS (AID 1347066; cut-off not given, nearly all actives have AC50 up to about 30 µM;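 note: cells exposed to compound for 48 hours before readout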); conditions: CellTiter-Glo ATP luminescence
[2] = modifiers of HSF1 nuclear foci, imaging, Selleck Cancer Library (AID 1347162; in the data active = plate-normalised HSF1 focus index below about 0.46); conditions: human cells, at 10 µM; SSMD: measured here: HSF1 foci SSMD mean; cell count: measured here: cell number; plate-normalised HSF1 focus index: stronger effect = lower value
[3] = survival rescue of mitochondrial mutant cells in low glucose, primary screen, MELAS cybrids, Rieske KO mouse fibroblasts, CellTiter-Glo (AID 1508586;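 active = mean z-score across replicates of 1.96 or higher in either the MELAS or the Rieske mutant cell line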;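 note: z relative to plate mean and SD of compound and empty wells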)
[4] = ovarian cancer cell viability with rucaparib, profiling panel, oncology-focused library, rucaparib conditional (AID 1508598); conditions: patient-derived ovarian cancer cells, CellTiter-Glo viability, 144 h, stronger effect = lower value
[5] = target: NAD(+) hydrolase SARM1 (Homo sapiens) (UniProt Q6SZW1); assay: SARM1 TIR NADase inhibitors, cell lysate, NAD-Glo luminescence (AID 1508614;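 active = compound whose remaining NAD level is above about 45 nM, limit read from the data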;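 note: higher remaining NAD means stronger inhibition of SARM1 NADase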); conditions: SAM-TIR HEK293T lysate NADase, at 1 µM, stronger effect = higher value
NAD(+) hydrolase SARM1 (Homo sapiens), sequence (Q6SZW1 whole entry, looked up, the tested form may be a part): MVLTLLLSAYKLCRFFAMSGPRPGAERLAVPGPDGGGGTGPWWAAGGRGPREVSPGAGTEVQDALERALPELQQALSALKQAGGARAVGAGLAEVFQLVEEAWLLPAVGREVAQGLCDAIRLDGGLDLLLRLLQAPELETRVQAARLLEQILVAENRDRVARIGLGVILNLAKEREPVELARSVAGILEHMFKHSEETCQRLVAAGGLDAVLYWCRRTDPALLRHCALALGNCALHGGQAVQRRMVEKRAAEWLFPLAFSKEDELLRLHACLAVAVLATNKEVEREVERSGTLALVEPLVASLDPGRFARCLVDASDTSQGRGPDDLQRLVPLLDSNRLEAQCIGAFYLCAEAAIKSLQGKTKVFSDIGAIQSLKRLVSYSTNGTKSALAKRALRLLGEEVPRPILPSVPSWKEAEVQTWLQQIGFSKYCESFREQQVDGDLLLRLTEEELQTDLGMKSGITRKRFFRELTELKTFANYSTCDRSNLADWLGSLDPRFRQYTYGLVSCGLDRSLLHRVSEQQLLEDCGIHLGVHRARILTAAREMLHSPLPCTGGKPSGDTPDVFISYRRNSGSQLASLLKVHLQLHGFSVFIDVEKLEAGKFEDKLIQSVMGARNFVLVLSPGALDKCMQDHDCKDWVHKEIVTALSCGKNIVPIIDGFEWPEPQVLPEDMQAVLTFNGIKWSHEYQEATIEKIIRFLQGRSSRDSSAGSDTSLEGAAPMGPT

[6] = target: Mitogen-activated protein kinase 7 (Homo sapiens) (UniProt Q13164); assay: ERK5 transactivation activators in reporter cells, primary screen, cell-based, HTS (AID 1508626;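 active = luciferase signal above three times the same-plate solvent-only control wells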;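 note: luciferase driven by Gal4-ERK5 fusion binding five Gal4 sites before minimal TATA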); conditions: HeLa Gal4-ERK5 transactivation, 18 h, at 5 µM, stronger effect = higher value
Mitogen-activated protein kinase 7 (Homo sapiens), sequence (Q13164 whole entry, looked up, the tested form may be a part): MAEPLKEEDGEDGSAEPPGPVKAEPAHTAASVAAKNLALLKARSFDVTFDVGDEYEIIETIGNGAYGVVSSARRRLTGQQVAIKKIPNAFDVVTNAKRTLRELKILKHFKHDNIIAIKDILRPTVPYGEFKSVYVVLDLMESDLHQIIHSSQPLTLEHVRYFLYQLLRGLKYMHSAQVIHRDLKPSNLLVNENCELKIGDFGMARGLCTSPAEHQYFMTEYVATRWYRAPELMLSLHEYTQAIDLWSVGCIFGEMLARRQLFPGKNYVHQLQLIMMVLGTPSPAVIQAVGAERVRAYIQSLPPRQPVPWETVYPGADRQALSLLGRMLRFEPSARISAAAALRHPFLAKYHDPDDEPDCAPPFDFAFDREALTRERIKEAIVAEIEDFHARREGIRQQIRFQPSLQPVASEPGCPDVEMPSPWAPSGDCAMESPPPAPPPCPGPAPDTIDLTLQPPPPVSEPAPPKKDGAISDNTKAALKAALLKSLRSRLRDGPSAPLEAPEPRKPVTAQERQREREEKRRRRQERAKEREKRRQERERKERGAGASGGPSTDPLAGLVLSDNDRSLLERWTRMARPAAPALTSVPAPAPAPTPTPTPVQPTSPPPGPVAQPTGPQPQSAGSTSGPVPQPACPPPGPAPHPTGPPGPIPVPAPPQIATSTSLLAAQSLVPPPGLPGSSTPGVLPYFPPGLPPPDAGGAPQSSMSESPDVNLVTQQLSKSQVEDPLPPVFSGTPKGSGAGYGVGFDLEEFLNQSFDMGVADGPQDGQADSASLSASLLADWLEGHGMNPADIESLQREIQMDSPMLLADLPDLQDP

[7] = viability rescue of complex I mutant cybrids, primary screen, cell-based, galactose medium, ATP luminescence (AID 1645843;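 active = z-score of at least 1.8 in each of two replicates, scored against plate mean and spread of sample wells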;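 note: positive z means more ATP and so rescue of galactose-driven cybrid death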); conditions: complex I mutant cybrid cells, 72 h, stronger effect = higher value
[8] = SU-DIPG-XXV glioma cell viability, MIPE5.0 library, qHTS (AID 1347068; cut-off not given, nearly all actives have IC50 up to about 30 µM)
[9] = phospholipid biosynthesis inhibitors in animal cells, primary screen, cell-based, LOPAC library, screen 4 (AID 1347384; call rule not given here); conditions: phospholipid biosynthesis inhibition screen, at 10 µM
[10] = sensitizers of A549 cells to miR-34 induction, primary screen, imaging, A549 dox-inducible miR-34, nuclei and caspase counts (AID 1347080;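 active = compounds whose cell count with miR-34 switched on is under 0.7 times the count with it off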); conditions: A549 miR-34 inducible, Hoechst nuclei count, 48 h
[11] = MELAS cybrid survival, CellTiter-Glo 48 h, stronger effect = higher value
[12] = Rieske KO mouse fibroblast survival, CellTiter-Glo 72 h

CC(c1cc2ccccc2s1)N(O)C(N)=O (stereo not drawn)
7010: cell count [2]
2.48: SSMD [2]
active: viability ([4]; at 0.000305 µM, OCI-P5x cells, with rucaparib 20 µM, 100% = cells with rucaparib alone) 77.5% | viability ([4]; at 0.000305 µM, OCI-P5x cells, without rucaparib) 83.5% | viability ([4]; at 0.00122 µM, OCI-C5x cells, with rucaparib 10 µM, 100% = cells with rucaparib alone) 98.9% | viability ([4]; at 0.00122 µM, OCI-P5x cells, with rucaparib 20 µM, 100% = cells with rucaparib alone) 61% | viability ([4]; at 0.00122 µM, OCI-P5x cells, without rucaparib) 79.9% | viability ([4]; at 0.00488 µM, OCI-P5x cells, with rucaparib 20 µM, 100% = cells with rucaparib alone) 48.8% | viability ([4]; at 0.00488 µM, OCI-P5x cells, without rucaparib) 63.4% | viability ([4]; at 0.0195 µM, OCI-P5x cells, with rucaparib 20 µM, 100% = cells with rucaparib alone) 47.6% | viability ([4]; at 0.0195 µM, OCI-P5x cells, without rucaparib) 63.9% | viability ([4]; at 0.0781 µM, OCI-P5x cells, with rucaparib 20 µM, 100% = cells with rucaparib alone) 97.3%
0.713 and 0.986 and 1.26: z-score [3, 12]
inactive: outcome [1] | plate-normalised HSF1 focus index [2] 1.14 | z-score [3, 11] -0.393 and -0.528 and -0.827 | viability ([4]; at 0.000305 µM, OCI-C5x cells, with rucaparib 10 µM, 100% = cells with rucaparib alone) 111% | viability ([4]; at 0.000305 µM, OCI-C5x cells, without rucaparib) 124% | viability ([4]; at 0.00122 µM, OCI-C5x cells, without rucaparib) 121% | viability ([4]; at 0.00488 µM, OCI-C5x cells, with rucaparib 10 µM, 100% = cells with rucaparib alone) 128% | viability ([4]; at 0.00488 µM, OCI-C5x cells, without rucaparib) 122% | viability ([4]; at 0.0195 µM, OCI-C5x cells, with rucaparib 10 µM, 100% = cells with rucaparib alone) 119% | viability ([4]; at 0.0195 µM, OCI-C5x cells, without rucaparib) 125% | viability ([4]; at 0.0781 µM, OCI-C5x cells, with rucaparib 10 µM, 100% = cells with rucaparib alone) 103% | viability ([4]; at 0.0781 µM, OCI-C5x cells, without rucaparib) 125% | viability ([4]; at 0.0781 µM, OCI-P5x cells, without rucaparib) 118% | viability ([4]; at 0.313 µM, OCI-C5x cells, with rucaparib 10 µM, 100% = cells with rucaparib alone) 113% | viability ([4]; at 0.313 µM, OCI-C5x cells, without rucaparib) 121% | viability ([4]; at 0.313 µM, OCI-P5x cells, with rucaparib 20 µM, 100% = cells with rucaparib alone) 115% | viability ([4]; at 0.313 µM, OCI-P5x cells, without rucaparib) 123% | viability ([4]; at 1.25 µM, OCI-C5x cells, with rucaparib 10 µM, 100% = cells with rucaparib alone) 109% | viability ([4]; at 1.25 µM, OCI-C5x cells, without rucaparib) 124% | viability ([4]; at 1.25 µM, OCI-P5x cells, with rucaparib 20 µM, 100% = cells with rucaparib alone) 106% | viability ([4]; at 1.25 µM, OCI-P5x cells, without rucaparib) 124% | viability ([4]; at 5 µM, OCI-C5x cells, with rucaparib 10 µM, 100% = cells with rucaparib alone) 113% | viability ([4]; at 5 µM, OCI-C5x cells, without rucaparib) 129% | viability ([4]; at 5 µM, OCI-P5x cells, with rucaparib 20 µM, 100% = cells with rucaparib alone) 105% | viability ([4]; at 5 µM, OCI-P5x cells, without rucaparib) 116% | remaining NAD [5] 10 nM | luciferase signal [6] 36 AU | z-score [7] 0.465 and 0.63

C[C@](N)(Cc1ccc(O)c(O)c1)C(=O)O
inactive: outcome [1] | outcome [8] | outcome [9] | z-score [3, 11] -1.52 and -0.0357 | remaining NAD [5] 10 nM | luciferase signal [6] 68 AU | z-score [7] -1.24 and -0.53 and -0.665
-0.276 and -0.892: z-score [3, 12]

CS(=O)(=O)c1ccc([C@@H](O)[C@@H](CO)NC(=O)C(Cl)Cl)cc1
1.05 and 2.01: fold change ([10]; measured here: relative caspase fold change +Dox/-Dox)
8380 and 11100: cell count ([10]; measured here: total cells without miR-34 induction)
inactive: outcome [1] | fold change ([10]; stronger effect = lower value, cell number ratio, induced over uninduced) 0.9 and 0.984 | z-score [3, 11] 0.78 | remaining NAD [5] 23 nM | luciferase signal [6] 44 AU
-3.27: z-score [3, 12]
7540 and 11000: cell count ([10]; measured here: total cells with miR-34 induction, stronger effect = lower value)
